Screening data from PubChem BioAssay.
Sampled rows, rich in hits. Any-hit rate of the full collection: about 4.6%.
HCV inh: HCV inhibition | Huh7.5.1 HCVcc-Cre infection, luciferase reporter, 44 h | Potency, µM (highest dose often 41.8 µM), for the others: at the top dose activity change, negative = inhibition, actives largely listed as inhibitors | actives 3.4% (n = 340,000); active = well fitted inhibition curve with a large enough effect; inconclusive = small, poorly fitted or top-dose-only effect, or another doubt; inactive = no such curve, though single readings can be large or run the other way
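After 44 h co-culture of compound, cells and HCVcc-Cre (~0.5 moi), substrate is added for 15 min at room temperature and luciferase measured over 15 sec. Cells were seeded at 1,000/well and pre-cultured 4 h.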
VACV Venus inh: vaccinia inhibition (Venus reporter) | Vaccinia virus Venus reporter expression, fluorescence | Potency, µM (highest dose often 36.5 µM), inactives show top-dose activity change, negative = inhibition, hits mostly inhibitors | actives 0.46% (n = 330,000); calls by dose curve; tested in A549 cells; also: nearly all actives have a fitted effect of over 30% in size
Marburg entry inh: blocks Marburg virus binding to or entry into cells; Marburg virus pseudotyped entry inhibition, cell reporter; actives 1.8% (n = 300,000); Potency, µM (titrated, usually from 37.8 µM), for inactives: at the highest dose activity change, negative = inhibition, actives largely listed as inhibitors; calls by dose curve; tested in HEK293 cells
LASV entry inh: inhibitors of Lassa virus binding or cell entry; Potency, µM (top dose mostly 37.9 µM), for the others: at the highest dose activity change, negative = inhibition, hits mostly inhibitors; actives 1.2% (n = 300,000); AID 540256; Lassa virus pseudotype entry inhibition, cell reporter; calls by dose curve; tested in HEK293 cells; also: nearly all actives have a fitted effect of over 50% in size
Vaccinia mCherry: vaccinia inhibition (mCherry reporter) | Vaccinia virus mCherry reporter infection, fluorescence | actives 0.63% (n = 310,000) | Potency, µM (titrated, usually from 36.5 µM), inactives show at the top dose activity change, negative = inhibition, actives largely listed as inhibitors; calls by dose curve; tested in A549 cells; also: nearly all actives have a fitted effect of over 35% in size
* = called active by the depositor; i = inactive; ? = inconclusive; nt = no result given; ! = repeats disagree; [ ] = dose if it differs, or a comment. % is scaled to controls: 0 for no effect and ±100 for the full control effect; potency is read from the fitted curve at half-maximal effect.

SMILES | HCV inh | VACV Venus inh | Marburg entry inh | LASV entry inh | Vaccinia mCherry
N#CCCn1cc(/C=N/O)c(-c2ccccc2)n1 | 10.4% | nt | 1.0% | 7.9% | nt
CNC(=O)/C(C#N)=C/c1c(N(Cc2ccccc2)Cc2ccccc2)nc2ccccn2c1=O | ? | ? | 15.8µM* | 11.2µM* | -19.7%
C=COC[C@H]1CN2[C@@H](CC[C@@H](C)[C@@H]2c2ccc(Br)cc2)C(=O)O1 | nt | nt | -0.9%[14.2 µM] | nt | nt
COc1ccc(-c2c(C)c3ccc(O)c(CN4CCCC(C)C4)c3oc2=O)cc1OC (centres undefined) | nt | -10.1% | nt | 4.2%[46.1 µM] | -7.7%
O=C1C2CC=CCC2C(=O)N1c1ccc(NCCc2ccc(O)cc2)c([N+](=O)[O-])c1 (centres undefined) | 12.6µM* | -17.5% | ? | ? | -29.6%
CCCn1c(CC)nc([N+](=O)[O-])c1S(=O)(=O)c1ccccc1 | 12.6µM* | nt | ? | ? | nt
CCCOc1ccc(CNC(=O)CN2C(=O)c3cccnc3Oc3ccc(C)cc32)cc1 | nt | -15.2% | nt | ? | -14.2%
O=[N+]([O-])c1cccc(CN2CCN(Cc3ccc(Cl)cc3)CC2)c1 | 10µM* | -9.7% | -1.5%[46.1 µM] | -20.8% | -13.7%
CC1(C)CC(N2CCCC2)=CC(=[N+]2CCCC2)C1 | -20.4% | nt | 2.06µM* | ? | nt
COC(=O)[C@@]1(Cc2ccccc2)[C@H]2C(=O)N(Cc3ccccc3)C(=O)[C@H]2[C@H]2CN=C(SC)N21 | 9.4% | -14.3% | nt | nt | ?
Cc1ccc(S(=O)(=O)c2cnc(SC(C)C(=O)Nc3ccccc3)[nH]c2=O)cc1 (centres undefined) | nt | 3.1% | -10.6%[46.1 µM] | nt | -5.1%
CN1CCN(c2ccc(NC(=O)c3ccc(-c4ccc(Br)cc4)o3)cc2)CC1 | 10µM* | -8.4% | ? | ? | ?
CC(=O)n1cc(N(C(=O)CCl)c2ccc([N+](=O)[O-])cc2)c2ccccc21 | 7.08µM* | -20.6% | ? | ? | -28.3%
COC(=O)[C@@]1(C=C2c3ccc(OC)cc3[C@@H](OC)[C@@H]2C)[C@@H]2C=CC[C@@H]21 | nt | nt | -11.0%[14.2 µM] | nt | nt
N#CN=c1snc(-c2ccccc2)n1-c1ccc(Cl)cc1 | nt | 3.55µM* | nt | nt | 5.62µM*
CCOc1cc(/C=N/NC(=O)CNc2cccc(C)c2)ccc1OC(=O)c1ccccc1 | -9.0% | -8.1% | 7.4% | 15.8µM* | nt
O=C(COC(=O)c1cc([N+](=O)[O-])ccc1N1CCOCC1)c1ccccc1Cl | ? | -7.8% | -3.1%[46.1 µM] | -18.4%[46.1 µM] | -16.8%
CCN(CC)C(=O)Cn1c(=O)n(CC2CCC(C(=O)NC)CC2)c(=O)c2sccc21 (centres undefined) | nt | -1.9% | nt | ? | -8.6%
CCOC(=O)c1c(C)[nH]c(C(=O)COC(=O)CCSc2ccccc2)c1C | -3.9% | -10.0% | ? | 12.8% | -9.4%
CN(C)CCN(C(=O)c1ccc2c(c1)OCCO2)c1nc2ccc(Cl)cc2s1 | ? | -9.1% | -3.2%[46.1 µM] | 7.2% | -11.4%
Cc1ccc(NC(=O)CSc2nn(-c3ccc(Cl)cc3)c(=S)s2)cc1S(=O)(=O)N(C)C | 12.6µM* | ? | ? | 11.2µM* | ?
COCC(=O)Nc1cc(C(=O)N2CCN(c3ccc(Cl)cn3)CC2)c2c(c1)nc(C1CCC1)n2C | nt | 4.9% | nt | nt | -1.4%
O=c1c(S(=O)(=O)c2ccccc2)cn(Cc2ccc(F)cc2)c2cc(N3CCCCC3)c(F)cc12 | nt | -5.9% | nt | -2.1%[46.1 µM] | -6.8%
COCCn1c(=O)[nH]c2cc(C(=O)NCCCN3CCN(c4ccc(F)cc4)CC3)ccc2c1=O | 10µM* | nt | -2.9% | 5.8% | nt
COc1cc(OC)c(NC(=O)c2ccccc2F)cc1Cl | 1.1% | nt | nt | nt | nt
SMILES | HCV inh | VACV Venus inh | Marburg entry inh | LASV entry inh | Vaccinia mCherry
CSc1ccc(CN2CCC(C(=O)NCc3ccc(C)cc3)CC2)cc1 | ? | nt | 16.4µM* | ? | nt
COc1ccc(Nc2c3c(nc4ccccc24)CCC3)cc1 | ? | ? | 8.91µM* | ? | ?
C/C(=C\c1ccccc1F)C(=O)c1c(C)cc(C)[nH]c1=O | 19.9% | -11.7% | 5.2% | 0.3% | i
NC(=S)N/N=C1\CC(n2nnn(-c3cccc(Cl)c3)c2=S)C2COC1O2 (centres undefined) | -3.3% | ? | ? | -14.4% | 11.2µM*
COc1ccccc1C(=O)NC(C)c1cccc2ccccc12 (centres undefined) | ? | -16.1% | ? | -16.9% | i
Cc1cc(C)n2nc(CNC(=O)c3cccc(N(C)C)c3)nc2n1 | nt | -5.6% | 18.5%[46.1 µM] | 8.3%[46.1 µM] | -7.0%
Nc1c(Br)cc(/C=C2\C=Cc3ccccc32)cc1Br | nt | -14.1% | nt | nt | -18.0%
CC(SCc1ccccc1)C(=O)Nc1ccc(F)cc1 (centres undefined) | -2.6% | 5.2% | -7.7%[46.1 µM] | 25.2%[46.1 µM] | -23.0%
COc1ccc(C(=O)c2c(C)oc3ccc(O)c(CN4CCOCC4)c23)cc1 | -27.9% | nt | 20.6µM* | ? | nt
COc1ccc2c(c1)CCc1cnc(-n3ncc(C(=O)N(C)CC4CCCN(C)C4)c3C)nc1-2 (centres undefined) | nt | -8.0% | nt | nt | -7.8%
O=C(NCCc1ccc(Cl)cc1)c1ccc2c(c1)N(Cc1c(F)cccc1Cl)C(=O)CS2 | nt | -7.3% | -11.7%[46.1 µM] | -2.3%[46.1 µM] | -10.1%
O=C(Nc1ccc2c(c1)oc1ccccc12)c1ccc(Br)o1 | 17.8µM* | ? | 1.1% | ? | nt
c1ccc(-c2cn3nc4c(nc3n2)CCCC4)cc1 | -6.7% | -10.3% | 1µM* | 1.12µM* | -9.7%
CCOc1ccc(CCNC(=O)c2ccccc2OCc2c(C)noc2C)cc1OCC | 7.08µM* | -16.0% | -25.4% | -10.3% | -21.2%
O=C(Nc1ccccc1C(=O)Nc1ccc(Br)cn1)c1ccccc1Cl | 12.6µM* | nt | nt | nt | nt
Cc1ccc(Cn2c(CNC(=O)c3cccc(C)c3)nc3ccccc32)cc1 | nt | -19.6% | 2.1%[46.1 µM] | -12.9%[46.1 µM] | -15.7%
NC(=O)c1cccc(-c2cnc(N)c(C(=O)c3cccnc3)n2)c1 | ? | ? | nt | nt | 6.31µM*
CC(C)CC[n+]1ccccc1/C=C/c1ccc(N(C)C)cc1 | 5.01µM* | i | ? | ? | i
CC(=O)c1cn(CCOc2cc(C)ccc2C)c2ccccc12 | 1.78µM* | -7.0% | 1.58µM* | -17.4%[46.1 µM] | -13.3%
O=[N+]([O-])c1nn(-c2ccc3c(c2)OCCO3)n(O)c1=NCCCO | 11.2µM* | -26.5% | ? | -23.9% | -26.0%
CCCCN(Cc1ccccc1)C1CCN(Cc2ccccc2)CC1 | -21.7% | -14.6% | ? | ? | ?
CCOC(=O)c1cnc(SCc2ccccc2)nc1N | ? | -11.1% | ? | -4.8% | -4.4%
CCN1C(=O)[C@H]2[C@H]3CN=C(SCc4ccc(Cl)cc4)N3[C@@](Cc3ccccc3)(C(=O)OC)[C@H]2C1=O | ? | -27.3% | nt | nt | -18.5%
O=C(NC1CCN(Cc2ccccc2)CC1)c1ccccc1 | -1.3% | nt | nt | nt | nt
CCC(C)NC(=O)c1c(N)n(/N=C/c2cccnc2)c2nc3ccccc3nc12 (centres undefined) | 14.1µM* | nt | 25.9µM* | -36.8% | nt
COc1cc(C=C(c2nc3ccccc3s2)c2nc3ccccc3s2)cc(OC)c1O | 10µM* | 115.9% | 13.3% | -9.2% | 31.6%
COc1ccc(Nc2nc(N3CCN(S(=O)(=O)N(C)C)CC3)nc3ccccc23)cc1 | 11.2µM* | nt | nt | nt | nt
O=C(Nc1ccc(NC(=O)C2CC2)nc1)c1ccccn1 | 10.1% | -16.2% | ? | ? | -17.7%
